Several values for one entry are separate records, joined by “and”; a condition that tells them apart may be missing. Equal values may be shown once. Compounds without any hit were thinned out: in the full panel of roughly 83,000, 20% have a hit.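 Method: cells in 96-well plates; compound added at one concentration; 48 h incubation; percent growth measured; values under 10 scored active.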 Activity calls are given as the source filed them.
System: SR leukemia
Assay: NCI-60 one-dose screen, 48 h (100 = growth as untreated, 0 = no growth, -100 = all killed)
Conditions: 10 µM unless noted

SMILES	growth
CS(=O)(=O)c1nsc(N)n1	98.8% (inactive)
CCCC(=O)OCC(COC(=O)CCC)OC(=O)CCC	105% (inactive)
Cc1ccc(C(=O)c2ccc(C)cc2)cc1	84.3% (inactive) and 110% (inactive)
Cc1cc2nc3ccc(=[N+](C)C)cc-3sc2cc1N	-4.11% (active)
O=C1c2ccccc2C(c2ccccc2)C1c1ccccc1 (centres undefined)	86.3% (inactive)
COC(=O)CCOc1ccccc1	99.5% (inactive)
CC(C)(C(=O)c1cccnc1)c1cccnc1	84.7% (inactive)
N#CC1c2ccccc2C=CN1C(=O)c1ccccc1 (centres undefined)	91.7% (inactive) and 146% (inactive)
OCCS	90.5% (inactive)
Cc1ccc2cccc([N+](=O)[O-])c2n1	97.7% (inactive) and 94% (inactive)
CCN(C)c1ccccc1	93.3% (inactive)
CCCC(=O)Oc1ccc(CC)cc1	90.5% (inactive)
O=[N+]([O-])c1ccc(NC2CCCCC2)nc1	98.1% (inactive)
O=C1C(=O)c2ccccc2C(O)=C1CC=C(Cl)Cl	43.4% (inactive) and 55.5% (inactive)
CC1=CC(=O)c2cccc(NC3=NCCO3)c21	91.6% (inactive)
COc1ccc2nccc(Cl)c2c1	101% (inactive)
CCc1ccc(OC(=O)CCl)cc1	101% (inactive)
CC(=O)Oc1cc(C(C)C)c(OCCN(C)C)cc1C	107% (inactive)
O=C(O)c1cccc(Br)c1	90.2% (inactive) and 100% (inactive)

SMILES	growth
CC1(C)CC(=O)NC1=O	95.9% (inactive)
OCCSc1ccc(Cl)cc1	117% (inactive) and 99.7% (inactive)
COc1ccc(S(=O)(=O)c2ccc(F)cc2)cc1	87.4% (inactive)
COc1ccccc1OCC(O)CO (centres undefined)	116% (inactive) and 124% (inactive)
Cc1ccc(NC(=S)N/C=C(\c2ccccc2)S(=O)Cc2ccccc2)c(C)c1 (centres undefined)	96.5% (inactive)
O=[N+]([O-])c1ccc(NC(c2ccccc2)c2ccc3cccnc3c2O)cc1 (centres undefined)	6.12% (active)
CN1C2C=CC(=O)C1C1C(=O)N(c3ccccc3)C(=O)C12 (centres undefined)	67.5% (inactive)
Cc1cc(-c2ccc(N=Nc3c(C)nn(-c4ccc(S(=O)(=O)O)cc4)c3O)c(C)c2)ccc1N=Nc1ccc(O)c(C(=O)O)c1	86% (inactive)
CCOCCC(=O)O	109% (inactive)
O=c1ccn2c(n1)OC1CC2OC1COC(c1ccccc1)(c1ccccc1)c1ccccc1 (centres undefined)	46.1% [100 µM] (inactive)
O=c1[nH]nnc2cc(Cl)ccc12	117% (inactive) and 102% (inactive)
NC(=O)Cc1nc(O)cc(=O)[nH]1	93.5% (inactive)
CC1OS(=O)OC1C (centres undefined)	93.5% (inactive)
NNC(=O)Nc1ccccc1	96.5% (inactive)
COC(=O)c1ccccc1Cl	96.4% (inactive)
CCCCC/C(C)=N\NC(N)=S	86.9% (inactive)
COCCNC(C)=O	118% (inactive)
Nc1nc(-c2ccccn2)cc(-c2cc(-c3ccccn3)nc(N)n2)n1	92% (inactive)

System: RPMI-8226 leukemia
Assay: as above
Conditions: 10 µM unless noted

SMILES	growth
CS(=O)(=O)c1nsc(N)n1	106% (inactive)
CCCC(=O)OCC(COC(=O)CCC)OC(=O)CCC	98.1% (inactive)
S=c1nc[nH]c2nc[nH]c12	24.9% (inactive)
Cc1ccc(C(=O)c2ccc(C)cc2)cc1	86.8% (inactive) and 96.4% (inactive)
Cc1cc2nc3ccc(=[N+](C)C)cc-3sc2cc1N	-10.3% (active) and -38.2% (active)
O=C1c2ccccc2C(c2ccccc2)C1c1ccccc1 (centres undefined)	63.4% (inactive)
COC(=O)CCOc1ccccc1	92.7% (inactive)
CC(C)(C(=O)c1cccnc1)c1cccnc1	97% (inactive) and 92.1% (inactive)
N#CC1c2ccccc2C=CN1C(=O)c1ccccc1 (centres undefined)	105% (inactive) and 159% (inactive)
OCCS	104% (inactive)
Cc1ccc2cccc([N+](=O)[O-])c2n1	111% (inactive) and 92.8% (inactive)
CCN(C)c1ccccc1	104% (inactive)
CCCC(=O)Oc1ccc(CC)cc1	108% (inactive)
O=[N+]([O-])c1ccc(NC2CCCCC2)nc1	111% (inactive) and 101% (inactive)
O=C1C(=O)c2ccccc2C(O)=C1CC=C(Cl)Cl	44.7% (inactive) and 41.7% (inactive)
CC1=CC(=O)c2cccc(NC3=NCCO3)c21	91.6% (inactive)
COc1ccc2nccc(Cl)c2c1	110% (inactive)
CCc1ccc(OC(=O)CCl)cc1	111% (inactive)
CC(=O)Oc1cc(C(C)C)c(OCCN(C)C)cc1C	123% (inactive) and 105% (inactive)

SMILES	growth
O=C(O)c1cccc(Br)c1	103% (inactive) and 104% (inactive)
CC1(C)CC(=O)NC1=O	108% (inactive)
OCCSc1ccc(Cl)cc1	122% (inactive) and 84.6% (inactive)
COc1ccc(S(=O)(=O)c2ccc(F)cc2)cc1	80.7% (inactive)
COc1ccccc1OCC(O)CO (centres undefined)	76.7% (inactive)
Cc1ccc(NC(=S)N/C=C(\c2ccccc2)S(=O)Cc2ccccc2)c(C)c1 (centres undefined)	94% (inactive)
O=[N+]([O-])c1ccc(NC(c2ccccc2)c2ccc3cccnc3c2O)cc1 (centres undefined)	22% (inactive)
CN1C2C=CC(=O)C1C1C(=O)N(c3ccccc3)C(=O)C12 (centres undefined)	37.5% (inactive)
Cc1cc(-c2ccc(N=Nc3c(C)nn(-c4ccc(S(=O)(=O)O)cc4)c3O)c(C)c2)ccc1N=Nc1ccc(O)c(C(=O)O)c1	81.7% (inactive)
CCOCCC(=O)O	107% (inactive)
O=c1[nH]nnc2cc(Cl)ccc12	112% (inactive) and 109% (inactive)
NC(=O)Cc1nc(O)cc(=O)[nH]1	85.2% (inactive)
CC1OS(=O)OC1C (centres undefined)	105% (inactive) and 106% (inactive)
NNC(=O)Nc1ccccc1	106% (inactive)
COC(=O)c1ccccc1Cl	113% (inactive)
CCCCC/C(C)=N\NC(N)=S	70.9% (inactive)
COCCNC(C)=O	114% (inactive)
Nc1nc(-c2ccccn2)cc(-c2cc(-c3ccccn3)nc(N)n2)n1	111% (inactive)

— PubChem BioAssay (NCI)
